# Bioassay records from PubChem.
# This is a sample that favours compounds with a hit; in the whole collection about 10% have one here.
# NIH3T3 tox = Cytotoxic Profiling in NIH 3T3 Cell Line of Diverse Libraries Using Quantitative High-Throughput Screening; NIH 3T3 viability, CellTiter-Glo ATP luminescence, 48-72 h; Potency, µM (top dose mostly 96.7 µM), for the others: at the highest dose activity change, negative = cytotoxicity, hits mostly inhibitors; 4.3% of 94,000 active; AID 1345082, 2018; note: % is set by controls: 0 for no effect and ±100 for the full control effect; nearly all actives have a fitted effect of over 55% in size
#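 Luminescent ATP readout (CellTiter-Glo, 10 min RT) after 48 or 72 hr compound exposure of NIH 3T3 cells seeded at 400 cells/well in 1536-well format; quantitative HTS.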
# NPR1 antag = Natriuretic polypeptide receptor (hNpr1) antagonism - Primary qHTS; Atrial natriuretic peptide receptor 1 (Homo sapiens), P16066; HEK293 hNpr1 GloSensor cGMP, ANP-stimulated luminescence; Potency, µM (series often up to 46.3 µM), without a hit: at the top dose activity change, negative = inhibition, most hits filed as inhibitors; 1.6% of 76,000 active; AID 1347048, 2019; calls by dose curve; note: % is set by controls: 0 for no effect and ±100 for the full control effect; nearly all actives have a fitted effect of over 60% in size
#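 Compound pre-incubated 30 min at room temperature on GloSensor-loaded HEK293 cells stably carrying hNpr1 and the pGS-40F cGMP biosensor. Stimulation uses hNppA at 0.1 nM final; luminescence is taken at baseline and 20 min post-agonist.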
# FLuc inh-1 = Firefly luciferase inhibition profiling of diverse chemical library using quantitative high-throughput screening | Potency, µM (top dose mostly 115 µM), usual class: inhibitors | AID 1347043, 2019 | purified P. pyralis luciferase, luminescence, biochemical | 2.5% of 76,000 active; note: % is set by controls: 0 for no effect and ±100 for the full control effect; nearly all actives have a fitted effect of over 65% in size
# Target sequence (P08659 whole entry, looked up): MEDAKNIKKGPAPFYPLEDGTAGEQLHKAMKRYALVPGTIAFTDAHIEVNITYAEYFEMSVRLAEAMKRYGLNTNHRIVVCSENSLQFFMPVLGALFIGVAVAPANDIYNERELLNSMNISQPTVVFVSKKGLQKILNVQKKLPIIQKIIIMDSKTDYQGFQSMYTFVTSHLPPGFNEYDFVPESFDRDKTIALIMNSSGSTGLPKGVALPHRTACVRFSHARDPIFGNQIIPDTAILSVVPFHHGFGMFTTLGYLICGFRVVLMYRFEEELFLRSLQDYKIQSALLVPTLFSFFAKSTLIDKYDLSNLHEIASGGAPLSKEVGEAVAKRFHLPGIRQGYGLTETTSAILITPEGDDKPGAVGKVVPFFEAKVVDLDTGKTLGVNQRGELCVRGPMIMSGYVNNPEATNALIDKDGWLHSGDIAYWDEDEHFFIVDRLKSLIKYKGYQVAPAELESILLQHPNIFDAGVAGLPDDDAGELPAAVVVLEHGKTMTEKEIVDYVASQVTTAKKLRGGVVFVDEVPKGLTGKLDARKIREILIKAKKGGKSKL
#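 Luminescence read by CCD imaging after purified firefly luciferase (10nM final) was added to substrate buffer holding 10uM D-luciferin and 10uM ATP, pH 7.5, pre-dosed with compound.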
# GPT2 inhibitor = Primary qHTS assay for inhibitors of Glutamate pyruvate transaminase 2 (GPT2). Potency, µM (doses to about 57.7 µM), for the others: at the top dose activity change, negative = inhibition, usual class: inhibitors. Alanine aminotransferase 2 (Homo sapiens), Q8TD30. Recombinant GPT2, coupled pyruvate oxidase/HRP Amplex Red fluorescence. AID 1671188, 2021. 0.25% of 100,000 active; note: % is set by controls: 0 for no effect and ±100 for the full control effect; nearly all actives have a fitted effect of over 60% in size
#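 Fluorescence of coupled pyruvate oxidase/HRP/Amplex Red system (50uM Amplex, 30 min, dark) reports pyruvate formed by GPT2. Enzyme reaction: 10ng/uL GPT2, 2mM L-alanine, 250uM a-KG, 30 min room temperature, pH 7.5; 50uM AOA control.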
# HEK cytotox = Cytotoxic Profiling in HEK 293 Cell Line of Diverse Libraries Using Quantitative High-Throughput Screening. HEK 293 viability, ATP luminescence (CellTiter-Glo), 48-72 h. Potency, µM (highest dose often 115 µM), without a hit: at the top dose activity change, negative = cytotoxicity, hits mostly inhibitors. 6.6% of 94,000 active; note: % is set by controls: 0 for no effect and ±100 for the full control effect; nearly all actives have a fitted effect of over 60% in size
#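 Cytotoxicity was scored by loss of ATP-coupled luminescence (CellTiter-Glo) in HEK 293 cells. Compound treatment ran 48 or 72 hr at 37 degree Celsius, 5% CO2, 95% humidity.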
# FLuc SDR -ATP = Firefly luciferase (FLuc-C-HiBiT) SDR gain of signal screen - without ATP; shares compounds with FLuc inh-1; Purified FLuc-C-HiBiT, Nano-Glo HiBiT luminescence, no ATP; Potency, µM (series often up to 32.7 µM), without a hit: at the top dose activation (signal gain), most hits filed as activators; 7.8% of 1,300 active; note: nearly all actives have a fitted effect of over 55% in size
# FLuc SDR ATP = Firefly luciferase (FLuc-C-HiBiT) SDR gain of signal screen - plus ATP; shares compounds with FLuc inh-1; purified FLuc-C-HiBiT + ATP, HiBiT complementation luminescence; Potency, µM (doses to about 32.7 µM), inactives show at the top dose activation (gain of signal), usual class: activators; 8.7% of 1,300 active;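 note: signal reports ligand binding via conformational change of the enzyme rather than luciferase catalysis; % of control where 0% means no effect; nearly all actives have a fitted effect of over 55% in size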
# FLuc inh-2 = Firefly luciferase (FLuc-C-HiBiT) enzymatic inhibition screen - Functional assay. purified FLuc-C-HiBiT enzyme, luciferin luminescence. 42% of 1,300 active. Potency, µM (series often up to 32.7 µM), without a hit: at the top dose activity change, negative = inhibition, most hits filed as inhibitors. shares compounds with FLuc inh-1; note: % is set by controls: 0 for no effect and ±100 for the full control effect; nearly all actives have a fitted effect of over 70% in size
# * marks the source's active call; other numbers are inactive results; i = inactive; ? = inconclusive; . = not tested or not shown; [ ] = another dose, or the depositor's remark. Unless noted, calls come from the whole dose curve; as a rule, active = well fitted curve in the direction sought with a large enough effect; inconclusive = small, poorly fitted or top-dose-only effect, or another doubt; inactive = no such curve, though single readings can be large; an effect the other way counts as inactive or inconclusive. Potency is the fitted concentration of half-maximal effect.
SMILES,NIH3T3 tox,NPR1 antag,FLuc inh-1,GPT2 inhibitor,HEK cytotox,FLuc SDR -ATP,FLuc SDR ATP,FLuc inh-2
COC(=O)[C@@H]1C[C@H](NC(=O)c2ccc(Oc3ccccc3)cc2)CN1C,-22.2%,-1.2%,14.1µM*,i,-25.9%,15.8%,11.7%,?
Cc1ccc(-n2ncc3c(NC4CCCCC4)ncnc32)cc1C,.,.,.,.,.,27.1%,?,1.76µM*
O=C(NCc1ccccc1)N[C@H]1CO[C@H]2[C@@H]1OC[C@@H]2n1cc(-c2ccccn2)nn1,-4.8%[174 µM],1.9%[70.6 µM],i,i,i,.,.,.
C[C@H]1[C@@H]2[C@@H](O)C([C@H](C)C(=O)NCc3cccnc3)CC[C@@]2(C)CC[C@@H]1NC(=O)c1ccccn1 (stereo partly specified),-19.6%,3.9%,i,4.0%,-23.7%,.,.,.
COc1ccccc1C(=O)NCCn1ccn2nc(-c3ccc(C)cc3C)cc2c1=O,?,-25.9%,10µM*,-11.3%,?,18.9%,13.3%,?
CCNC(=O)C1CCN(C(=O)CC(=O)Nc2ccccc2OCC)C1 (stereo unspecified),2.2%,2.4%,i,?,1.5%,.,.,.
CCOc1cccc(NC(=O)c2cc(-c3ccc(C(F)(F)F)cc3)nc3c2cnn3C)c1,?,.,.,.,-22.7%,.,.,.
O=[S+]([O-])(NC1CCN(c2nc3ncccc3o2)CC1)c1cccc(C(F)(F)F)c1,?,0.6%,i,3.7%,?,.,.,.
CN(C)c1ccc(-c2noc([C@@H]3CCCN3Cc3cnc4ccccc4c3)n2)cn1,?,14.1µM*,14.1µM*,?,?,14.5%[49.3 µM],10.7%[49.3 µM],-1.7%[49.3 µM]
O=C(NCc1cccs1)c1ccc2nnc(-c3ccc(OC(F)(F)F)cc3)n2c1,?,.,.,i,?,.,.,.
Cc1ccc(-c2cc(N3CCC(CNC(=O)c4ccc5nc[nH]c5c4)CC3)n[nH]2)cc1,?,-24.7%,14.1µM*,?,?,19.7%,14.8%,?
O=C(O)c1ccc(-c2noc(-c3ccc(Cl)cc3)n2)cc1,.,.,.,.,.,?,1.4µM*,0.785µM*
CNC(=O)N1CCC(C2CCN(C(=O)Cc3ccccc3)C2)CC1 (stereo unspecified),-10.4%,1.9%,i,-13.4%,-22.4%,.,.,.
COC(=O)NC1CCN(Cc2cccc(-c3cccc(C)c3)c2)CC1,?,.,.,i,?,.,.,.
O=C(O)c1cccc(-c2noc(-c3cccc(Cl)c3)n2)c1,.,.,.,.,.,12.4µM*,0.0221µM*,0.007µM*
CCn1nccc1C(=O)N1CC(Oc2cccc(-c3nc(C)no3)c2)C1,-27.6%,-2.8%,i,i,?,.,.,.
Cc1ccc(-c2cc3c(=O)n(CCNC(=O)Cc4cccc(F)c4)ccn3n2)c(C)c1,?,-26.9%,3.55µM*,i,?,?,?,5.56µM*
Cc1ccc(NC(=O)c2cc(-c3ccc(Cl)cc3Cl)c3nncn3n2)cc1,-18.6%,.,.,0.7%,0.2%,.,.,.
COc1ccc2nc(-c3ccc(Oc4ccccc4)cc3)sc2c1,.,.,.,.,.,27.6%,?,11.1µM*
CC(=O)N1CCN(C(=O)c2cccs2)[C@H](C(=O)N[C@@H](CC2CCCCC2)C(N)=O)C1,-13.0%[138 µM],3.9%[70.6 µM],i,-8.6%[88.5 µM],-2.3%[172 µM],.,.,.
CC(C)(N)C(=O)N1CCCC(N2CCN(c3ccccc3F)CC2)C1 (stereo unspecified),-2.6%,4.3%,i,-7.1%,-1.9%,.,.,.
Cc1ccc(CNC(=O)c2ccc3c(c2)CN(Cc2cncs2)CCO3)cc1,-9.5%,-11.4%,i,-4.7%,?,.,.,.
O=C(NCCc1ccc(Cl)cc1Cl)C1CNCCO1 (stereo unspecified),-25.0%,-3.8%,i,3.4%,-2.5%,.,.,.
C=C1C(=O)O[C@@H]2[C@H]1CC[C@H](C)C(CCC(=O)O)C2(C)O (stereo partly specified),.,.,.,2.6%,.,.,.,.
CC(=O)NCCC1CCN(C(=O)Nc2ccc(C)cc2)CC1,3.3%,-21.1%,8.91µM*,-13.0%,9.7%,?,?,?
SMILES,NIH3T3 tox,NPR1 antag,FLuc inh-1,GPT2 inhibitor,HEK cytotox,FLuc SDR -ATP,FLuc SDR ATP,FLuc inh-2
O=C1N[C@H](CC(=O)N2CCC(c3ccccc3)C2)C(=O)Nc2ccccc21 (stereo partly specified),i,6.5%,i,i,9.6%,.,.,.
CC/C=C\CC1C(=O)C=CC1(CCCCC1CCC(=O)O1)OC(C)=O (stereo unspecified),.,.,.,4.6%[27.3 µM],.,.,.,.
CCn1c(=O)c(C(=O)Nc2ccc(C(C)=O)cc2)nc2ccccc21,.,.,.,.,.,?,?,?
CC(C)N1CC(C(=O)NCc2ccccc2Cl)NC1=O (stereo unspecified),-22.8%[138 µM],.,.,-2.1%[88.5 µM],-0.8%[172 µM],.,.,.
Cc1nc(C(C)C)sc1C(=O)N1CCC(Cc2ccc(C(=O)O)cc2)C1 (stereo unspecified),?,2.7%,i,i,i,.,.,.
CS(=O)(=O)c1ccc(OCC2(CNC(=O)Nc3cccnc3)C[C@@H](O)[C@@H](O)C2)cc1 (stereo partly specified),i,0.5%,i,-2.7%,i,.,.,.
